Reference: the supplement of paper PMC4022240
± gives the standard deviation.

B1: Unmod H3 variant T A R K S T G G K A P R K (peptide)
chain: TARKSTGGKAPRK
B2: Unmod H3 variant P R K Q L A T K A A R K S (peptide)
chain: PRKQLATKAARKS
B3: Unmod H2B variant D I F E R I A G E A S R L (peptide)
chain: DIFERIAGEASRL
B4: Unmod H2B variant N S F V T D I F E R I A S (peptide)
chain: NSFVTDIFERIAS
B5: Unmod H2B variant A M S I M N S F V T D I F (peptide)
chain: AMSIMNSFVTDIF
B6: Unmod H2B variant E I Q T A V R L L L P G E (peptide)
chain: EIQTAVRLLLPGE
B7: Unmod H2B variant G I S S K A M S I M N S F (peptide)
chain: GISSKAMSIMNSF
B8: Unmod H2B variant D I F E R I A S E A S R L (peptide)
chain: DIFERIASEASRL
B9: Unmod H2B variant Y N K R S T I T S R E I Q (peptide)
chain: YNKRSTITSREIQ
B10: Unmod H2B variant E G T K A V T K Y T S S K (peptide)
chain: EGTKAVTKYTSSK
B11: Unmod H3 variant A R T K Q T A R K S T G G (peptide)
chain: ARTKQTARKSTGG
B12: Unmod H2B variant E G T K A V T K Y T S A K (peptide)
chain: EGTKAVTKYTSAK
B13: Unmod H2B variant N S F V N D I F E R I A G (peptide)
chain: NSFVNDIFERIAG
B14: Unmod H2B variant K H A V S E G T K A V T K (peptide)
chain: KHAVSEGTKAVTK
B15: Unmod H2B variant G I S S K A M G I M N S F (peptide)
chain: GISSKAMGIMNSF
B16: Unmod H2B variant P G E L A K H A V S E G T (peptide)
chain: PGELAKHAVSEGT
B17: Unmod H2B variant Y S K R S T I S S R E I Q (peptide)
chain: YSKRSTISSREIQ
B18: Unmod H2B variant A M G I M N S F V N D I F (peptide)
chain: AMGIMNSFVNDIF
B19: Unmod H2B variant I A G E A S R L A H Y N K (peptide)
chain: IAGEASRLAHYNK
B20: Unmod H3 variant T G G K A P R K Q L A T K (peptide)
chain: TGGKAPRKQLATK

Legend:
Test in all cases: peptide microarray binding signal (635 nm), min-max normalized on array (fraction of array maximum); higher = stronger binding
[1] = target: T1, HaloTag-ATRX ADD domain (163-292)
T1 chain: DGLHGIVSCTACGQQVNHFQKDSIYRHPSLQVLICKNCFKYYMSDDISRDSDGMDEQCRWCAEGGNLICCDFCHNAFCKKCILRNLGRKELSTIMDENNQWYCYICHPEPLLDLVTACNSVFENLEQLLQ
Method in brief: (§1)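 An Axon GenePix 4000B scanned the arrays at 635 nm for signal and at 532 nm to catch misprints. Those arrays held histone 13-mer peptide–cellulose conjugates printed in triplicate on nitrocellulose with a Cy3 tracer, blocked overnight at 4°C and probed for 1 h at 4°C with biotin-labelled HaloTag reader fusions (10 nM to 1 μM) plus streptavidin-Alexa Fluor 647 or with rabbit histone antibodies (1:10,000 to 1:2,000) plus anti-rabbit Alexa 647. Each binding signal is a triplicate-spot mean intensity, scaled min-max within its library.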

[2] = target: HaloTag-ING2 PHD (mouse Ing2 200-280)
Method in brief: as §1

[3] = target: anti-H3K4me3 antibody ab8580
Method in brief: as §1

[4] = target: anti-H3K9me3 antibody ab8898
Method in brief: as §1

[5] = peptide region: Unmod H3 variant, binder concentration: 50 nM
[6] = peptide region: Unmod H3 variant, binder concentration: 500 nM
[7] = peptide region: Unmod H3 variant, binder concentration: 10 nM
[8] = peptide region: Unmod H3 variant, binder concentration: 100 nM
[9] = peptide region: Unmod H3 variant, binder concentration: 1:2,000 dilution
[10] = peptide region: Unmod H3 variant, binder concentration: 1:10,000 dilution
[11] = peptide region: Unmod H2B variant, binder concentration: 50 nM
[12] = peptide region: Unmod H2B variant, binder concentration: 500 nM
[13] = peptide region: Unmod H2B variant, binder concentration: 10 nM
[14] = peptide region: Unmod H2B variant, binder concentration: 100 nM
[15] = peptide region: Unmod H2B variant, binder concentration: 1:2,000 dilution
[16] = peptide region: Unmod H2B variant, binder concentration: 1:10,000 dilution

| Binder | peptide microarray binding signal [1, 5] | peptide microarray binding signal [1, 6] | peptide microarray binding signal [2, 7] | peptide microarray binding signal [2, 8] | peptide microarray binding signal [3, 9] | peptide microarray binding signal [3, 10] | peptide microarray binding signal [4, 9] | peptide microarray binding signal [4, 10] | peptide microarray binding signal [1, 11] | peptide microarray binding signal [1, 12] | peptide microarray binding signal [2, 13] | peptide microarray binding signal [2, 14] | peptide microarray binding signal [3, 15] | peptide microarray binding signal [3, 16] | peptide microarray binding signal [4, 15] | peptide microarray binding signal [4, 16] |
| --- | --- | --- | --- | --- | --- | --- | --- | --- | --- | --- | --- | --- | --- | --- | --- | --- |
| B1 | 0.00552 ± 0.00053 | 0.0118 ± 0.00044 | 0.00633 ± 0.00044 | 0.019 ± 0.0047 | 0.001 ± 4.5e-05 | 0.00114 ± 1.2e-05 | 0.000664 ± 1.2e-05 | 0.000923 ± 9.6e-06 |  |  |  |  |  |  |  |  |
| B2 | 0.00345 ± 4.2e-05 | 0.0108 ± 0.00017 | 0.00722 ± 0.00031 | 0.0163 ± 0.00099 | 0.00119 ± 3.4e-05 | 0.0012 ± 1.2e-05 | 0.000785 ± 1.3e-05 | 0.000923 ± 9.6e-06 |  |  |  |  |  |  |  |  |
| B3 |  |  |  |  |  |  |  |  | 0.0112 ± 0.00018 | 0.0406 ± 0.0012 | 0.013 ± 0.00037 | 0.0336 ± 0.00077 | 0.00406 ± 0.00012 | 0.00548 ± 0.00027 | 0.00234 ± 0.00013 | 0.003113 ± 2.6e-05 |
| B4 |  |  |  |  |  |  |  |  | 0.00646 ± 0.0003 | 0.0141 ± 0.00044 | 0.00483 ± 0.00011 | 0.00815 ± 0.00095 | 0.00238 ± 0.00045 | 0.00308 ± 0.00038 | 0.000936 ± 2e-05 | 0.00208 ± 9.6e-05 |
| B5 |  |  |  |  |  |  |  |  | 0.0108 ± 0.0002 | 0.0253 ± 0.001 | 0.01188 ± 7.7e-05 | 0.0239 ± 0.0025 | 0.00882 ± 0.0011 | 0.0132 ± 0.00021 | 0.00523 ± 0.00065 | 0.00571 ± 0.00035 |
| B6 |  |  |  |  |  |  |  |  | 0.0176 ± 0.00047 | 0.041 ± 0.0018 | 0.0245 ± 0.0014 | 0.0434 ± 0.0033 | 0.00893 ± 0.00076 | 0.0164 ± 0.00068 | 0.00628 ± 0.00047 | 0.0106 ± 0.0002 |
| B7 |  |  |  |  |  |  |  |  | 0.0103 ± 0.00033 | 0.0293 ± 0.0012 | 0.011 ± 0.0025 | 0.0429 ± 0.016 | 0.00194 ± 0.00057 | 0.00228 ± 0.00014 | 0.000936 ± 5e-05 | 0.00144 ± 2.8e-05 |
| B8 |  |  |  |  |  |  |  |  | 0.00655 ± 0.00034 | 0.00648 ± 0.00023 | 0.00454 ± 0.00011 | 0.0142 ± 0.0098 | 0.000793 ± 2.2e-05 | 0.00177 ± 2.9e-05 | 0.000453 ± 1.5e-05 | 0.001211 ± 1.2e-05 |
| B9 |  |  |  |  |  |  |  |  | 0.00837 ± 0.00045 | 0.0253 ± 0.0034 | 0.0181 ± 0.00093 | 0.0337 ± 0.0033 | 0.00293 ± 0.00014 | 0.00382 ± 0.00016 | 0.000936 ± 1.5e-05 | 0.00213 ± 7.9e-05 |
| B10 |  |  |  |  |  |  |  |  | 0.00473 ± 0.00015 | 0.00681 ± 0.00052 | 0.00561 ± 0.00046 | 0.01276 ± 6.8e-05 | 0.00121 ± 0.00013 | 0.001712 ± 1.6e-05 | 0.000468 ± 9e-06 | 0.000923 ± 9.6e-06 |
| B11 | 0.00445 ± 0.00012 | 0.00991 ± 0.00023 | 0.00824 ± 0.00015 | 0.01502 ± 0.00015 | 0.0014 ± 4.3e-05 | 0.00205 ± 7.6e-05 | 0.00101 ± 3.2e-05 | 0.00115 |  |  |  |  |  |  |  |  |
| B12 |  |  |  |  |  |  |  |  | 0.0108 ± 0.00025 | 0.0351 ± 0.00073 | 0.00776 ± 0.00021 | 0.0322 ± 0.0032 | 0.00196 ± 9.7e-05 | 0.0028 ± 0.00015 | 0.000544 ± 1.7e-05 | 0.00115 |
| B13 |  |  |  |  |  |  |  |  | 0.00721 ± 0.00059 | 0.00671 ± 0.00013 | 0.00364 ± 0.00012 | 0.003827 ± 3.3e-05 | 0.00198 ± 0.00015 | 0.002339 ± 2.1e-05 | 0.00074 ± 6.4e-06 | 0.001614 ± 1.6e-05 |
| B14 |  |  |  |  |  |  |  |  | 0.00533 ± 0.00061 | 0.00738 ± 0.00021 | 0.00406 ± 5.6e-05 | 0.0122 ± 0.00094 | 0.000906 ± 6.3e-05 | 0.0012 ± 3.2e-05 | 0.000378 ± 7.5e-06 | 0.000865 ± 9e-06 |
| B15 |  |  |  |  |  |  |  |  | 0.00856 ± 0.00082 | 0.0227 | 0.00913 ± 0.00027 | 0.0416 ± 0.0056 | 0.00215 ± 0.00023 | 0.00348 ± 0.00045 | 0.000695 ± 1.2e-05 | 0.0011 ± 1.1e-05 |
| B16 |  |  |  |  |  |  |  |  | 0.01009 ± 9.9e-05 | 0.0228 ± 0.001 | 0.0117 ± 0.00035 | 0.0287 ± 0.0019 | 0.0133 ± 0.0011 | 0.0163 ± 0.00093 | 0.00447 ± 0.00018 | 0.00484 ± 7.1e-05 |
| B17 |  |  |  |  |  |  |  |  | 0.01006 ± 2.8e-05 | 0.0303 ± 0.0022 | 0.0109 ± 0.00062 | 0.0429 ± 0.0047 | 0.00225 ± 0.00019 | 0.00211 ± 6.7e-05 | 0.00103 ± 2.2e-05 | 0.0015 ± 2.5e-05 |
| B18 |  |  |  |  |  |  |  |  | 0.0068 ± 0.00037 | 0.0162 ± 0.0016 | 0.0083 ± 0.00011 | 0.0126 ± 0.00023 | 0.00362 ± 0.00022 | 0.00548 ± 0.00033 | 0.00285 ± 0.0002 | 0.00311 ± 5.3e-05 |
| B19 |  |  |  |  |  |  |  |  | 0.0147 ± 0.00017 | 0.0384 ± 0.0025 | 0.0361 ± 0.0036 | 0.0742 ± 0.0014 | 0.00521 ± 0.00045 | 0.00633 ± 0.00022 | 0.00217 ± 5.9e-05 | 0.00259 ± 4.6e-05 |
| B20 | 0.00389 ± 0.00042 | 0.00729 ± 0.00021 | 0.00788 ± 0.00069 | 0.00985 ± 0.00081 | 0.00126 ± 8.1e-05 | 0.001541 ± 1.5e-05 | 0.000876 ± 2.6e-05 | 0.000807 |  |  |  |  |  |  |  |  |
